The results in this text go back to PubChem BioAssay (NCI).

Compounds without any hit were thinned out: in the full panel of roughly 79,000, 15% have a hit. Unmarked numbers belong to inactive results. Calls of active or inactive are those of the source. Cut-off read from the data, not from the text of the source: active = growth inhibition above about 70%; inactive = the rest.

A short description of assay [1]: NCI Yeast Anticancer Drug Screen. Data for the rad50 strain (AID 155).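 Note: 0% = growth of vehicle-only cultures of the same strain.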 Particulars: S. cerevisiae rad50 strain growth inhibition, active compounds read high. Put shortly: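 Genetically altered yeast (DNA repair pathway); compound treatment; growth inhibition vs vehicle ctrl.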
The nature of assay [2]: NCI Yeast Anticancer Drug Screen. Data for the mec2-1 strain (AID 157). Particulars: S. cerevisiae mec2-1 strain, active compounds read high. An outline of the steps: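 Compounds were applied to mec2-1 yeast cells. Their growth was then compared with that of vehicle-treated cultures to give growth inhibition.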
A short description of assay [3]: NCI Yeast Anticancer Drug Screen. Data for the sgs1 mgt1 strain (AID 161).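 Note: 0% = growth of cultures given vehicle only.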 Particulars: S. cerevisiae sgs1 mgt1 strain, active compounds read high. An outline of the steps: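 Yeast cells carrying a defined DNA-repair defect were exposed to test compounds. Growth inhibition was measured relative to vehicle-treated controls.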
The nature of assay [4]: NCI Yeast Anticancer Drug Screen. Data for the cln2 rad14 strain (AID 165).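 Note: 0% = growth equal to vehicle treated cultures.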 Conditions: S. cerevisiae cln2 rad14 strain, active compounds read high. Put shortly: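 Strain: cln2 rad14 yeast, altered in cell cycle control and DNA damage repair. Read-out: growth inhibition vs vehicle.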
Assay [5] in a line: NCI Yeast Anticancer Drug Screen. Data for the bub3 strain (AID 167). Conditions: S. cerevisiae bub3 mutant strain, active compounds read high. An outline of the steps: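 Yeast carrying a defined mutation is treated with each compound, and growth is compared with that of vehicle-exposed cells to give inhibition.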
A short description of assay [6]: NCI Yeast Anticancer Drug Screen. Data for the mlh1 rad18 strain (AID 175). Particulars: S. cerevisiae mlh1 rad18 strain growth inhibition, active compounds read high. Put shortly: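 A repair-deficient yeast strain is exposed to test compound, and growth is scored relative to vehicle-treated controls.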
Where [7] appears, read: at 5.0 µM (retest, dose inferred, filed as 0.5).
Where [8] appears, read: at 50.0 µM (retest, dose inferred, filed as 5.0).

With `Oc1cccc(NCSc2ccc(Cl)cc2)c1`, the growth inhibition is -4% in assay [1] (setting [7]); 95% (active) in assay [1] (setting [8]); 93.3% (active) in assay [1] (at 50.0 µM); -3% in assay [2] (setting [7]); 95% (active) in assay [2] (setting [8]); 95.2% (active) in assay [2] (at 50.0 µM). In addition, the growth inhibition in assay [3] (setting [7]) is -9%; in assay [3] (setting [8]), 95% (active); in assay [3] (at 50.0 µM) it was 96.2% (active); in assay [4] (setting [7]) it was -5%; in assay [4] (setting [8]), 91% (active); in assay [4] (at 50.0 µM) it was 92.5% (active). In addition, the growth inhibition is -3% in assay [5] (setting [7]); 93% (active) in assay [5] (setting [8]); 94.1% (active) in assay [5] (at 50.0 µM); -1% in assay [6] (setting [7]); 91% (active) in assay [6] (setting [8]); 94% (active) in assay [6] (at 50.0 µM).

Take `O=c1c2ccccc2sc2c(CO)ccc(NCCN3CCCCC3)c12`: the growth inhibition in assay [1] (setting [7]) is -5%; in assay [1] (setting [8]) it was 45%; in assay [1] (at 50.0 µM), 71.2% (active); in assay [2] (setting [7]) it was 6%; in assay [2] (setting [8]), -21%; in assay [2] (at 50.0 µM), 23.6%. Moreover, the growth inhibition in assay [3] (setting [7]) was -9%; in assay [3] (setting [8]), 35%; in assay [3] (at 50.0 µM), 34.5%; in assay [4] (setting [7]), -21%; in assay [4] (setting [8]), 13%; in assay [4] (at 50.0 µM), 24.5%. The growth inhibition in assay [5] (setting [7]) was 12%; in assay [5] (setting [8]), 13%; in assay [5] (at 50.0 µM) it was 25.4%; in assay [6] (setting [7]) it was 2%; in assay [6] (setting [8]), 40%; in assay [6] (at 50.0 µM) it was 40.1%.

On to `CSC(=S)N/N=C(/C)CC(C)C`, for which the growth inhibition was 25% in assay [1] (setting [7]); 94% (active) in assay [1] (setting [8]); 57.1% in assay [1] (at 50.0 µM); 14% in assay [2] (setting [7]); 94% (active) in assay [2] (setting [8]); 93% (active) in assay [2] (at 50.0 µM). Moreover, the growth inhibition in assay [3] (setting [7]) is 10%; in assay [3] (setting [8]), 92% (active); in assay [3] (at 50.0 µM) it was 45.8%; in assay [4] (setting [7]), -5%; in assay [4] (setting [8]) it was 88% (active); in assay [4] (at 50.0 µM), 66.8%. For the same compound, the growth inhibition in assay [5] (setting [7]) was 24%; in assay [5] (setting [8]), 95% (active); in assay [5] (at 50.0 µM) it was 95.8% (active); in assay [6] (setting [7]), 16%; in assay [6] (setting [8]), 95% (active); in assay [6] (at 50.0 µM) it was 54%.

As to `CC(=O)Nc1cccc(C(=O)O)c1`, the growth inhibition is 6% in assay [1] (setting [7]); -2% in assay [1] (setting [8]); 1.3% in assay [1] (at 50.0 µM); -1% in assay [2] (setting [7]); -4% in assay [2] (setting [8]); 0% in assay [2] (at 50.0 µM). Also, the growth inhibition in assay [3] (setting [7]) is -5%; in assay [3] (setting [8]) it was 1%; in assay [3] (at 50.0 µM), 5.75%; in assay [4] (setting [7]), 4%; in assay [4] (setting [8]), -1%; in assay [4] (at 50.0 µM), 39.9%. The growth inhibition in assay [5] (setting [7]) is 4%; in assay [5] (setting [8]), 7%; in assay [5] (at 50.0 µM) it was 8.6%; in assay [6] (setting [7]) it was 1%; in assay [6] (setting [8]) it was -3%; in assay [6] (at 50.0 µM) it was -16.6%.

Take `CCc1cc2c(c3c1C(=O)CC3)C(C)(C)CCC2`: the growth inhibition in assay [1] (setting [7]) is 1%; in assay [1] (setting [8]), 96% (active); in assay [1] (at 50.0 µM) it was 11%; in assay [2] (setting [7]), 2%; in assay [2] (setting [8]) it was 96% (active); in assay [2] (at 50.0 µM), 34.6%. Moreover, the growth inhibition is 1% in assay [3] (setting [7]); 97% (active) in assay [3] (setting [8]); 6.4% in assay [3] (at 50.0 µM); 2% in assay [4] (setting [7]); 97% (active) in assay [4] (setting [8]); 13.8% in assay [4] (at 50.0 µM). Moreover, the growth inhibition in assay [5] (setting [7]) was 12%; in assay [5] (setting [8]), 97% (active); in assay [5] (at 50.0 µM) it was 48.5%; in assay [6] (setting [7]), -6%; in assay [6] (setting [8]), 97% (active); in assay [6] (at 50.0 µM), 5%.

Regarding `Fc1ccc(CSC(=S)Nc2ccc(F)cc2)cc1`, the growth inhibition was 5% in assay [1] (setting [7]); 29% in assay [1] (setting [8]); 69.5% in assay [1] (at 50.0 µM); 0% in assay [2] (setting [7]); 16% in assay [2] (setting [8]); 47.6% in assay [2] (at 50.0 µM). Besides, the growth inhibition was 2% in assay [3] (setting [7]); 29% in assay [3] (setting [8]); 68.3% in assay [3] (at 50.0 µM); -9% in assay [4] (setting [7]); -4% in assay [4] (setting [8]); 32.5% in assay [4] (at 50.0 µM). Moreover, the growth inhibition in assay [5] (setting [7]) is -6%; in assay [5] (setting [8]), 8%; in assay [5] (at 50.0 µM), 27.6%; in assay [6] (setting [7]), -3%; in assay [6] (setting [8]), 19%; in assay [6] (at 50.0 µM) it was 78.7% (active).

With `C=C(c1ccc2nc(NC(=O)OC)[nH]c2c1)c1cccs1`, the growth inhibition in assay [1] (setting [7]) was -4%; in assay [1] (setting [8]), 47%; in assay [1] (at 50.0 µM) it was 61.3%; in assay [2] (setting [7]), -7%; in assay [2] (setting [8]), 88% (active); in assay [2] (at 50.0 µM), 93.2% (active). For the same compound, the growth inhibition was -4% in assay [3] (setting [7]); 72% (active) in assay [3] (setting [8]); 91.8% (active) in assay [3] (at 50.0 µM); -9% in assay [4] (setting [7]); 18% in assay [4] (setting [8]); 41.1% in assay [4] (at 50.0 µM). In addition, the growth inhibition in assay [5] (setting [7]) is -3%; in assay [5] (setting [8]), 84% (active); in assay [5] (at 50.0 µM) it was 90.5% (active); in assay [6] (setting [7]), -9%; in assay [6] (setting [8]), 92% (active); in assay [6] (at 50.0 µM), 95% (active).

With `CCOC(=O)C1=C(c2ccccc2)SC(c2ccccc2)N(C(C)C)C1=O` (stereo not given), the growth inhibition in assay [1] (setting [7]) was 8%; in assay [1] (setting [8]) it was 67%; in assay [1] (at 50.0 µM) it was 90.3% (active); in assay [2] (setting [7]), 13%; in assay [2] (setting [8]), 51%; in assay [2] (at 50.0 µM), 88% (active). Moreover, the growth inhibition in assay [3] (setting [7]) was 15%; in assay [3] (setting [8]) it was 81% (active); in assay [3] (at 50.0 µM) it was 94.5% (active); in assay [4] (setting [7]) it was 12%; in assay [4] (setting [8]) it was 63%; in assay [4] (at 50.0 µM) it was 83.6% (active). In addition, the growth inhibition in assay [5] (setting [7]) is 4%; in assay [5] (setting [8]), 68%; in assay [5] (at 50.0 µM), 87.7% (active); in assay [6] (setting [7]), 9%; in assay [6] (setting [8]), 76% (active); in assay [6] (at 50.0 µM) it was 88.1% (active).

`Cc1ccc(C(=O)/C=C/c2ccccc2)cc1`: the growth inhibition is 8% in assay [1] (setting [7]); 42% in assay [1] (setting [8]); 52% in assay [1] (at 50.0 µM); -6% in assay [2] (setting [7]); 14% in assay [2] (setting [8]); 13.7% in assay [2] (at 50.0 µM). For the same compound, the growth inhibition in assay [3] (setting [7]) is 1%; in assay [3] (setting [8]), 38%; in assay [3] (at 50.0 µM), 36.6%; in assay [4] (setting [7]), 0%; in assay [4] (setting [8]) it was -22%; in assay [4] (at 50.0 µM), -22%. In addition, the growth inhibition was 6% in assay [5] (setting [7]); 19% in assay [5] (setting [8]); 9.3% in assay [5] (at 50.0 µM); 2% in assay [6] (setting [7]); 24% in assay [6] (setting [8]); 82.1% (active) in assay [6] (at 50.0 µM).

On to `O=S(=O)(Nc1cccc(C2=NCCN2)c1)c1ccc2c(S(=O)(=O)Nc3cccc(C4=NCCN4)c3)cccc2c1`, for which the growth inhibition was -3% in assay [1] (setting [7]); 9% in assay [1] (setting [8]); 82.5% (active) in assay [1] (at 50.0 µM); 6% in assay [2] (setting [7]); 2% in assay [2] (setting [8]); 9.45% in assay [2] (at 50.0 µM). In addition, the growth inhibition in assay [3] (setting [7]) is -5%; in assay [3] (setting [8]), 2%; in assay [3] (at 50.0 µM), 88.3% (active); in assay [4] (setting [7]), -1%; in assay [4] (setting [8]), 6%; in assay [4] (at 50.0 µM) it was 13.6%. Besides, the growth inhibition is -7% in assay [5] (setting [7]); -12% in assay [5] (setting [8]); 4.8% in assay [5] (at 50.0 µM); -2% in assay [6] (setting [7]); 3% in assay [6] (setting [8]); 78.2% (active) in assay [6] (at 50.0 µM).
